# G9a block – G9a (human) methyltransferase inhibition; AID 504332; Potency, µM (top dose mostly 102 µM), inactives show at the highest dose activity, negative = inhibition, hits mostly inhibitors; G9a H3K9 monomethylation, AlphaScreen, 2 h; 350,000 tested, 8.8% active; note: % is set by controls: 0 for no effect and ±100 for the full control effect; nearly all actives have a fitted effect of over 75% in size
#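 Chemiluminescent proximity detection of H3K9 monomethylation, read after 10 min bead incubation in the dark. Reaction: 20 nM G9a, 500 nM biotin-H3K9 peptide, 20 uM SAM cofactor, 2 h, room temperature, following 15 min enzyme-compound preincubation.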
# GLS inhibitor – blocks human kidney-isoform glutaminase activity; 410,000 tested, 0.21% active; Potency, µM (series often up to 45.5 µM), without a hit: top-dose activity change, negative = inhibition, usual class: inhibitors; AID 624170; GLS enzymatic activity, qHTS titration; note: % is set by controls: 0 for no effect and ±100 for the full control effect
#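 Human kidney-isoform GLS in 45 mM KH2PO4 pH 8.2, 0.02% Tween-20, with compound, started with 1mM L-Glutamine (added stock). Glutamate oxidase/HRP/Amplex red coupled fluorescence read at start and after 30 min at RT.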
# L3MBTL1 inh – blocks human L3MBTL1; AlphaScreen L3MBTL1–H3K9me1 peptide binding; 230,000 tested, 0.66% active; Potency, µM (top dose mostly 57.1 µM), for inactives: at the top dose activity, negative = inhibition, hits mostly inhibitors; Q9Y468; AID 485360; note: % is set by controls: 0 for no effect and ±100 for the full control effect; nearly all actives have a fitted effect of over 60% in size
# Target sequence (Q9Y468 whole entry, looked up): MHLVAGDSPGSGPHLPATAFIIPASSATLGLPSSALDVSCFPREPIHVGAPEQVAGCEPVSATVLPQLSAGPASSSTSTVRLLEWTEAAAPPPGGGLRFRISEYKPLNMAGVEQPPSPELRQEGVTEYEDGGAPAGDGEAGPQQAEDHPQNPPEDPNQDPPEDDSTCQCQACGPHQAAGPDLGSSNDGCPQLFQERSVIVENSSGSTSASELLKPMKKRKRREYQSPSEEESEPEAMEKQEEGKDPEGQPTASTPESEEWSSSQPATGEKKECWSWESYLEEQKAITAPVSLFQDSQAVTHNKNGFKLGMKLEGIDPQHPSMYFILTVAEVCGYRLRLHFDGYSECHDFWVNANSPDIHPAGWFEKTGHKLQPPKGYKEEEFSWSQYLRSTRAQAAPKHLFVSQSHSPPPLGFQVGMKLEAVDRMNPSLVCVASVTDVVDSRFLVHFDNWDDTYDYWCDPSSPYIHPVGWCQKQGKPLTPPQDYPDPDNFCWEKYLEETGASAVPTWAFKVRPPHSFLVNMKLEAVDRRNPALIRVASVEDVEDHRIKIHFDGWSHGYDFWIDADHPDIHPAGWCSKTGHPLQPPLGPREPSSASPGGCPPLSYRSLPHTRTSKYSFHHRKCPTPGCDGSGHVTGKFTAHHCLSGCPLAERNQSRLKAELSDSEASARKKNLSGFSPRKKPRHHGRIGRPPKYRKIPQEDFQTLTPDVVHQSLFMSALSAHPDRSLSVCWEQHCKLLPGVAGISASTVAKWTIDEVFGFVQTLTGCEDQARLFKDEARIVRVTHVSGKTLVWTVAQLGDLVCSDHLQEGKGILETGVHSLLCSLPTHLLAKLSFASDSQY
#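 L3MBTL1 50 nM + b-AHA-H3(1-15)K9me1 75 nM, 30 min RT; compound added, 30 min RT; streptavidin donor/Ni-chelate acceptor beads 10 ug/mL each final, 30 min RT dark; AlphaScreen read.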
# BAZ2B inh – BAZ2B (human) inhibition. AID 504333. AlphaScreen BAZ2B-H3K14Ac peptide displacement. Potency, µM (highest dose often 114 µM), for the others: at the highest dose activity change, negative = inhibition, actives largely listed as inhibitors. 360,000 tested, 4.4% active. Q9UIF8; note: % is set by controls: 0 for no effect and ±100 for the full control effect; nearly all actives have a fitted effect of over 60% in size
#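 In this displacement format the biotinylated H3(5-23) peptide acetylated at Lys14 serves as ligand at 50 nM, with BAZ2B at 50 nM in PBS pH 7.4 containing 0.01% Tween-20. Donor and acceptor beads are 10 ug/mL final.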
# HP1b binding inh – blocks HP1-beta chromodomain binding to methylated histone tails | P83916 | AlphaScreen HP1-beta / biotin-H3K9me3 peptide binding | Potency, µM (doses to about 114 µM), for inactives: at the top dose activity change, negative = inhibition, usual class: inhibitors | 390,000 tested, 0.56% active | AID 540317; note: nearly all actives have a fitted effect of over 70% in size
#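 Compound inhibition of the preformed complex between 50 nM HP1-beta and 50 nM biotinylated H3K9me3 peptide was read by AlphaScreen. Buffer was PBS pH 7.4 with 0.01% Tween-20. Incubations ran 30 min at room temperature, with 10 ug/mL donor/acceptor beads.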
# JMJD2A Tudor – blocks the human JMJD2A Tudor domain. AlphaScreen JMJD2A-Tudor / H3K4me3 peptide binding. Potency, µM (highest dose often 114 µM), for inactives: at the top dose activity change, negative = inhibition, most hits filed as inhibitors. AID 504339. 390,000 tested, 4.4% active; note: % is set by controls: 0 for no effect and ±100 for the full control effect; nearly all actives have a fitted effect of over 50% in size
# * = called active by the depositor; ? = inconclusive; / = no result shown; [ ] = another dose, or the depositor's remark. The list is not random: actives were taken first. Their share in the collection is about 10%. Calls come from the whole dose curve; as a rule, active = well fitted curve in the direction sought with a large enough effect; inconclusive = small, poorly fitted or top-dose-only effect, or another doubt; inactive = no such curve, though single readings can be large; an effect the other way counts as inactive or inconclusive. Potency is the fitted concentration of half-maximal effect.
SMILES,G9a block,GLS inhibitor,L3MBTL1 inh,BAZ2B inh,HP1b binding inh,JMJD2A Tudor
Cc1ccc(N2C(=O)[C@@H]3CSC(c4ccc(Cl)cc4)N3C2=O)cc1 (stereo not given in full),1.5%[59 µM],2.6%,/,3.9%,41.9%,4.0%
C/C(=N\Nc1nc2ccccc2[nH]1)c1cc2ccccc2o1,44.7µM*,?,-7.4%,?,?,44.7µM*
CC1(C)CC(=O)C(C(C2=C(O)CC(C)(C)CC2=O)c2ccc(O)c([N+](=O)[O-])c2)=C(O)C1,35.5µM*,-1.1%,-6.4%,-32.2%,19.6%,-7.7%
CC1=Nc2ccccc2/C1=C/c1c(C)[nH]c2ccccc12,/,-5.1%,/,/,?,56.2µM*
C/C(=N/O)c1ccccn1,-3.4%,22.8%,5.4%,10µM*,20.1%,?
Cc1ccc(C2=NN(S(=O)(=O)c3ccccc3)C(c3ccco3)C2)cc1 (stereo not given),-2.0%[12.7 µM],0.4%,-8.1%,-8.3%,33.9%,-16.1%
CCOc1ccc2nc(NC(=S)NCc3ccccc3)sc2c1,7.08µM*,-2.3%,/,-0.3%,?,-15.5%
O=C(CN1CCOCC1)Nc1nc2ccc(Cl)cc2s1,-21.4%,-3.6%,4.1%,-37.0%,34.9%,-11.6%
COc1ccc(S(=O)(=O)N[C@@H](C)C(=O)OCC(=O)Nc2cc3oc4ccccc4c3cc2OC)cc1,-24.0%,-2.5%,5.2%,-3.1%,19.1%,-12.1%
CC(N)(Cc1ccc(O)c(O)c1)C(=O)O (stereo not given),0.947µM*,/,/,/,/,/
CC(C)(C)c1ccc(C(=O)NCCCn2ccnc2)cc1,/,-11.2%,-3.5%,2.5%,62.9%,-15.9%
NC1(C(=O)O)CSSC1,/,5.2%,/,/,?,89.1µM*
CCOc1ccc(N2C(=O)c3cccnc3C2Nc2ccc(Cl)cc2)cc1 (stereo not given),-10.9%[59 µM],-3.1%,-0.6%,-25.9%,20.1%,-18.6%
CC(=O)Nc1ccc(S(=O)(=O)NCc2ccc(C)n2C)cc1,39.8µM*,-1.2%,/,?,13.5%,-5.9%
CC(=O)N(Cc1ccc(F)cc1)c1cccc(C)c1C,39.1%,-4.0%,-1.9%,-12.7%,47.4%,-0.7%
Cc1cc(NC(=O)C(C)(C)Oc2ccc(Cl)cc2)cc(-c2nc3ncccc3o2)c1O,12.9%[59 µM],12.8%,/,-6.1%,50.9%,-1.9%
O=C(O)c1n[nH]c2c1CC(C1CCCCC1)CC2 (stereo not given),0.9%[2.33 µM],0.3%,-9.6%,70.8µM*,52.1%,-14.6%
CCOC(=O)CSC1=NC(=O)/C(=C\c2ccc(OC(C)=O)cc2)S1,39.8µM*,-6.3%,2.7%,-33.9%,8.6%,-24.4%
Cc1cccnc1NC(=S)NCc1ccco1,2.51µM*,-1.2%,-1.5%,?,11.8%,-26.3%
O=S(=O)(NCC(c1ccco1)N1CCc2ccccc21)c1ccccc1 (stereo not given),44.7µM*,?,?,39.8µM*,?,?
COC(=O)[C@@]1(Cc2ccc(OC)cc2)[C@H]2c3cc(C(=O)N4CCCC4)n(CCO)c3C[C@H]2CN1C(=O)c1ccccc1,50.1µM*,2.2%,-6.7%,-31.8%,10.2%,-28.9%
O=C(COc1cc(F)ccc1[N+](=O)[O-])Nc1cccc(S(=O)(=O)NC2=NCCC2)c1,3.16µM*,-2.8%,3.6%,6.3%,21.3%,-3.0%
CO/N=C/C(=N\Nc1ccc(OC)cc1)C(=O)c1ccc(OC)cc1,35.5µM*,7.5%,/,?,-25.6%,?
Cc1ccc(N(C)C(CNS(=O)(=O)c2ccccc2)c2ccccc2)cc1 (stereo not given),?,28.2%,/,?,-4.9%,?
O=C(O)c1ccc(S(=O)(=O)N[C@H](Cc2ccc(O)cc2)C(=O)O)cc1,?,/,?,-6.3%,/,-19.3%
COC(=O)/C=C1\C(=O)N(c2nc3ccccc3s2)C(=S)N1c1ccc(F)cc1,70.8µM*,-5.7%,/,8.0%,15.0%,-11.7%
